Measured values reported in the supplement of paper PMC11555231.

The binders below were run against PADI4, Q9UM07 (assay: log2 enrichment score relative to parent PADI4_3 peptide (binding to PADI4); higher = tighter binding than parent). Conditions: CaCl2: 10 mM.
Experimental: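 Deep mutational scan of the cyclic peptide PADI4_3 (ClAc-D-Tyr1 initiator, thioether-cyclised to Cys12, C-terminal Gly plus HA tag, mRNA-displayed). Positions 2-11 were each randomised by NNK codons; Met was reprogrammed as N-methyl-alanine (MeA). One round of equilibrium panning against bead-immobilised human PADI4 (100 nM, 10 mM CaCl2, RT). Log2 enrichment (bound/input frequency) relative to the parent sequence (0 = parent), mean of three independent selections.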

Sequence of PADI4, Q9UM07 (Q9UM07 whole entry): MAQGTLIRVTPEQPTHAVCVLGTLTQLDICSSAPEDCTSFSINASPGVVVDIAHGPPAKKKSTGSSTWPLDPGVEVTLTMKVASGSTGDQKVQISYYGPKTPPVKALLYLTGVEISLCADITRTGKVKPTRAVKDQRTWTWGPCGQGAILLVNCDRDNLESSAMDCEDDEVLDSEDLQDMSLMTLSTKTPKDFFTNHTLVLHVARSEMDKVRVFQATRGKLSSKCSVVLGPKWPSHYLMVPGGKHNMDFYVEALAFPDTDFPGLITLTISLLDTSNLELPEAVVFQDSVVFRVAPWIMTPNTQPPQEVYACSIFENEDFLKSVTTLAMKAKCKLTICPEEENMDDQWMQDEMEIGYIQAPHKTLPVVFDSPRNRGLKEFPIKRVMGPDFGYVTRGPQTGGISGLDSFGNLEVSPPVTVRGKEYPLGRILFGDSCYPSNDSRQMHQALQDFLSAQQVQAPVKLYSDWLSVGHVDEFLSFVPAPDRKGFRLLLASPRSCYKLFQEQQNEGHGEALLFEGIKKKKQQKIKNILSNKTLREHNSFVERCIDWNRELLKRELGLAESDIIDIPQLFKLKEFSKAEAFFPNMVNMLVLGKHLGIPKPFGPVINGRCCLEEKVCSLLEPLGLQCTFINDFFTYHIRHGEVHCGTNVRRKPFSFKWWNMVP

First: YRDHHYRHDKYCG [PADI4_3_P9D P9D]
Second: YRDHHYRHPKYCG [PADI4_3_R7R R7R]
The log2 enrichment score of the first is lower: -2.06 for the first, 0 for the second.

First: YRDHHYRHPKDCG [PADI4_3_Y11D Y11D]
Second: YRDHHYRRPKYCG [PADI4_3_H8R H8R]
The log2 enrichment score of the first is lower: -3.74 for the first, -3.15 for the second.

Compared with YRDHHYRKPKYCG [PADI4_3_H8K H8K], YRDHDYRHPKYCG [PADI4_3_H5D H5D] is lower in log2 enrichment score: -3.86 for the first, -4.15 for the second.

YRDHHYRHPKYCG [PADI4_3_H4H H4H] and YRDHHYDHPKYCG [PADI4_3_R7D R7D] are within 0.2 log units of each other in log2 enrichment score: 0 for the first, 0.031 for the second.

First: YRHHHYRHPKYCG [PADI4_3_D3H D3H]
Second: YRDHHYRHKKYCG [PADI4_3_P9K P9K]
The log2 enrichment score of the first is lower: -3.57 for the first, -1.76 for the second.

Compared with YRDHHYRHPKYCG [PADI4_3_K10K K10K], YDDHHYRHPKYCG [PADI4_3_R2D R2D] is lower in log2 enrichment score: 0 for the first, -3.75 for the second.

First: YRDHHYRDPKYCG [PADI4_3_H8D H8D]
Second: YRDHHYRHPKYCG [PADI4_3_R2R R2R]
The log2 enrichment score of the first is lower: -3.82 for the first, 0 for the second.

Going from YRDHHYKHPKYCG [PADI4_3_R7K R7K] to YRDKHYRHPKYCG [PADI4_3_H4K H4K], the log2 enrichment score falls from -0.44 to -2.3.

Compared with YRDHHYRHPKKCG [PADI4_3_Y11K Y11K], YRDHHYRHPRYCG [PADI4_3_K10R K10R] is higher in log2 enrichment score: -4.77 for the first, -0.238 for the second.

Compared with YKDHHYRHPKYCG [PADI4_3_R2K R2K], YRDHHKRHPKYCG [PADI4_3_Y6K Y6K] is lower in log2 enrichment score: 0.59 for the first, -1.84 for the second.

Compared with YRDHHDRHPKYCG [PADI4_3_Y6D Y6D], YRDHHYRHPKRCG [PADI4_3_Y11R Y11R] is lower in log2 enrichment score: -2.27 for the first, -3.96 for the second.

Going from YRDHHYRHRKYCG [PADI4_3_P9R P9R] to YRDHHYRHPDYCG [PADI4_3_K10D K10D], the log2 enrichment score falls from -1.83 to -2.34.

Compared with YRDHRYRHPKYCG [PADI4_3_H5R H5R], YRDRHYRHPKYCG [PADI4_3_H4R H4R] is higher in log2 enrichment score: -3.55 for the first, 2.48 for the second.

Compared with YRRHHYRHPKYCG [PADI4_3_D3R D3R], YRDHHRRHPKYCG [PADI4_3_Y6R Y6R] is higher in log2 enrichment score: -2.94 for the first, -0.786 for the second.

Compared with YRKHHYRHPKYCG [PADI4_3_D3K D3K], YRDHKYRHPKYCG [PADI4_3_H5K H5K] is higher in log2 enrichment score: -3.84 for the first, -2.71 for the second.
